# Screens: PubChem BioAssay, The Scripps Research Institute Molecular Screening Center
# Hits are enriched below; roughly 3.4% of the tested compounds scored in any of these assays.
# MITF inh = inhibitors of human MITF | O75030 | AlphaScreen MITF homodimerization, bead proximity signal | inhibition, % at 2.6 µM | actives 0.91% (n = 650,000); in the data active = inhibition above about 50%
# TEAD-YAP block = TEAD-YAP interaction inhibition | HEK-TIYL cells, TEAD-Gal4/YAP UAS-luciferase luminescence | AID 1259422 | actives 1.4% (n = 640,000) | inhibition, % at 9.12 µM; in the data active = inhibition above about 32%
# FBW7 act = activators of human E3 ligase FBW7 | Q969H0 | AlphaScreen FBW7–phospho-cyclin E peptide binding, activator screen | normalized activity (activation), % at 26.1 µM | actives 0.13% (n = 650,000) | AID 1259310; in the data active = normalized activity above about 1.9%;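 also: purified mutant Fbw7 with reduced substrate affinity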
# GPR151 ag = activates the human receptor GPR151. Q8TDV0. PathHunter beta-arrestin GPR151 cells, luminescence. activation, % at 11.2 µM. actives 1% (n = 650,000); in the data active = activation above about 4.9%
# Target sequence (Q8TDV0 whole entry, looked up): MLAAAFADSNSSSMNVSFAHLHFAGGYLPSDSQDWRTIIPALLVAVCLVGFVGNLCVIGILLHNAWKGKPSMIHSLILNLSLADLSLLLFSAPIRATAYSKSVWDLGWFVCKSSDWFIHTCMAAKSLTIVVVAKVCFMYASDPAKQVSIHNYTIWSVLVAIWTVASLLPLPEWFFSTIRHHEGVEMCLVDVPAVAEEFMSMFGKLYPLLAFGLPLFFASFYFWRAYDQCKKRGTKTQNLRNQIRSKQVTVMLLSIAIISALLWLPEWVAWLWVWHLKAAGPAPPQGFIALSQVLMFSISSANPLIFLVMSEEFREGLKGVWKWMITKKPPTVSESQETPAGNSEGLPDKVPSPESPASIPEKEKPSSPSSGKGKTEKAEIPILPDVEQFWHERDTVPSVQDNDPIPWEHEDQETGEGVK
# Numbers stand for hits; - = inactive; ! = not confirmed by another sample.
SMILES,MITF inh,TEAD-YAP block,FBW7 act,GPR151 ag
c1cncc(CNc2ccnc(Nc3ccc(N4CCOCC4)cc3)n2)c1,-,-,-,-
Cc1ccc(N2C(=O)c3ccc([N+](=O)[O-])cc3C2=O)cc1Cl,-,-,-,-
CCc1nc(SCC(=O)Nc2c(C)cc(C)cc2C)c2c(=O)n(C)c(=O)n(C)c2n1,-,-,-,-
c1ccc(Nc2nc(Nc3ccc4ncccc4c3)nc3c2ncn3-c2ccsc2)cc1,-,57.5,-,-
CC/C(C)=N\NC(=O)c1cc(OC)c(OC)c(OC)c1,-,58,-,-
Cc1cccc(N2N=C(C(=O)NNC(=O)Cc3nc4ccccc4n3C)CCC2=O)c1,-,-,-,-
CCOc1ccc(NC(=O)CN(c2cc(C(F)(F)F)ccc2Cl)S(C)(=O)=O)cc1,-,-,-,-
NC(=O)CCC(NC(=O)NC1CCCCC1)C(=O)O (stereo not drawn),-,-,2.1,-
O=C(O)c1ccc2oc(-c3ccccc3)nc2c1,-,54.6,-,-
CCCN(CC1CC1)C(=O)c1cn(CC(C)C)cc(C(=O)NC2CCCC2)c1=O,-,-,-,-
Cc1cnc(Nc2ccncc2)nc1NCCOc1ccccc1,-,-,-,-
O=C(O)c1cc(Br)cc2c1N[C@@H](c1ccc(F)cc1)[C@H]1CC=C[C@@H]21,78.5,-,-,-
Cn1nc(-c2ccc(OCC(=O)N3CCCCC3)cc2)c2ccccc2c1=O,-,52,-,-
Cc1nc2ccccn2c1C(=O)N1CCCC1,-,-,-,-
Cc1ncn(-c2ccc(Nc3ncc4cccc(-c5cnn(CC6CC6)c5)c4n3)cc2)n1,-,49.5,-,-
O=C(NC1CCCCC1)NC1(C(=O)NCCCN2CCOCC2)CCCCC1,-,-,1.9,-
O=C(Cn1ncc2c(=O)oc3ccccc3c21)NC1CCCc2ccccc21 (stereo not drawn),-,-,-,-
COc1ccc(/C=C/c2nc3ccccc3c(=O)[nH]2)cc1O,-,44,-,-
COCc1cc(/C=N/NS(=O)(=O)c2ccc(C)cc2)ccc1OC,-,-,-,-
CCOC(=O)CCCN1C(=O)S/C(=C/c2ccc(OC)cc2)C1=S,-,47.2,-,-
Clc1ccc(CN2CCC(N3CCCCC3)CC2)cc1,-,-,-,-
CC1(C)Cc2cccc(OC(=O)c3cncc(Br)c3)c2O1,-,-,-,-
COc1cccc(/C=C/c2nc3ccccc3c(=O)n2-c2cccc(Cl)c2C)c1OC,-,-,-,-
Cc1cc(/C=c2\sc3nc4ccccc4n3c2=O)c(C)n1C1CCCC1,-,70,-,-
CNC(=O)c1ccccc1Nc1cc(NC(=O)C(C)(C)c2ccccc2)ncc1C(F)(F)F,-,-,-,-
SMILES,MITF inh,TEAD-YAP block,FBW7 act,GPR151 ag
COc1nc(NCC(C)C)nc(Oc2ccc(=O)n(-c3ccccc3)n2)n1,-,-,2.4,-
CC(C)N1C/C(=C/c2cccnc2)C(=O)/C(=C/c2cccnc2)C1,-,52.1,-,-
O=C1NC(=S)N(c2ccccc2)C(=O)/C1=C\c1ccoc1,71.3,-,-,-
COc1ccc(C(=O)Nc2ccc(OCc3ccccc3)cc2)c(OC)c1,-,90,-,-
Fc1cccc(-c2nc3cccnc3nc2-c2cccc(F)c2)c1,-,-,-,-
CC1=C(C(=O)Nc2ccccc2C)C(c2ccco2)C(C#N)=C(SCC(=O)Nc2ccc(C)cc2)N1 (stereo not drawn),-,-,-,-
COCCCNCCOCCOc1c(C)cc(C)cc1C,-,-,-,-
Cc1ccccc1NC(=O)c1c(NC(=O)c2ccncc2)sc2c1CCCCC2,-,-,-,-
CC(=O)N(C1=C(N2CCCC2)C(=O)c2ccccc2C1=O)c1ccccc1C,-,91.9,-,-
CCOc1ccccc1N1CCN(C(=O)c2cc(-c3cccc(C)c3)nc3ccccc23)CC1,-,41.8,-,-
N#Cc1sc(NC(=O)c2ccc(Br)cc2)nc1Cl,-,46.7,-,-
Cc1ccnc(NC(=O)Cn2ncc3c2-c2cc(C)ccc2OC3)c1,-,-,-,-
Cc1cc(=O)[nH]c(N/N=C/c2ccc(O)c(O)c2O)n1,100,-,-,-
O=c1c(=NNc2ccccc2Cl)c(=O)c2ccccc12,-,58,-,-
CCCCCCOc1ccc(C(=O)OCC(=O)c2ccccc2)cc1,-,-,-,-
CCNC(=O)C/C(C)=N/NC(=O)COc1ccc(C)cc1Br,-,-,-,-
O=C(CSc1nc(-c2ccccc2)cc(C(F)(F)F)n1)N1CCOCC1,-,-,-,-
CC(C)CC1=NN(C(=O)c2ccc(O)cc2)C(O)(C(F)(F)F)C1 (stereo not drawn),-,-,-,-
Cc1cc(Nc2ccc(Cl)cc2)nc(-n2nc(C)cc2C)n1,-,47,-,-
Cc1cccc(N(CC(=O)NCc2ccccc2)C(=O)CCC(=O)Nc2ccccn2)c1,-,-,1.9,-
COc1ccc(N(CC(=O)NC2CCCC2)S(C)(=O)=O)c(OC)c1,-,-,-,-
COc1cc(C(Nc2cc(C)ccn2)c2ccc3cccnc3c2O)ccc1O (stereo not drawn),54,-,-,-
O=S(=O)(Cc1ccccc1)N1CCN(c2ccc(F)cc2)CC1,-,-,-,-
COCCNc1nc(-c2cc(OC)c(OC)c(OC)c2)nc2ccccc12,-,32,-,-
CC(C)c1ccc(OCC(=O)Nc2nccs2)cc1,-,80.6,-,-
SMILES,MITF inh,TEAD-YAP block,FBW7 act,GPR151 ag
CCn1c(-c2ccc(Cl)cc2)csc1=Nc1ccccc1,-,-,-,-
CCOC(=O)C(=CNc1ccccc1NS(=O)(=O)c1cccs1)C(=O)OCC,-,-,-,-
Cc1ccc(N=c2c([N+](=O)[O-])nn(-c3ccccc3)n2O)c(Cl)c1,-,-,-,-
COc1ccc(/C=N/Nc2ncnc3nc[nH]c23)c(OC)c1,-,37.6,-,-
Cc1ccc(Nc2nc(N)c3ccccc3n2)cc1,-,90,-,-
O=C(Nc1cccnc1)c1cc(-c2cccnc2)nc2ccc(Cl)cc12,-,-,-,-
CCOC(=O)c1cnc2c(OC)cccc2c1Nc1ccc(C(F)(F)F)cc1,-,-,-,-
